Assay outcomes: PubChem BioAssay, National Center for Advancing Translational Sciences (NCATS)
TDP1 inh: TDP1 (human) enzyme inhibition. Q9NUW8. recombinant TDP1, AlphaScreen DNA substrate cleavage. Potency, µM (series often up to 130 µM), for inactives: at the top dose activity change, negative = inhibition, actives largely listed as inhibitors. 350,000 tested, 0.28% active. AID 485290; also: % is scaled to controls: 0 for no effect and ±100 for the full control effect; nearly all actives have a fitted effect of over 40% in size
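AlphaScreen read-out: signal falls as enzyme removes the 3' tyrosine-FITC from a 5'-biotinylated DNA oligo (15 nM, 5 min, RT). Enzyme was E. coli-made recombinant Tdp1 at 1 nM, exposed to compound for 15 min beforehand; beads 10 ug/ml, 10 min.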
DT40 TDP1 CPT: DT40-hTDP1 cell growth loss with CPT | 420,000 tested, 12% active | chicken DT40 Tdp1-/-;hTDP1 cells + 20 nM CPT, ATP luminescence, 48 h | AID 686979 | Potency, µM (titrated, usually from 46.2 µM), inactives show at the top dose activity change, negative = growth inhibition, actives largely listed as inhibitors; also: % is scaled to controls: 0 for no effect and ±100 for the full control effect; nearly all actives have a fitted effect of over 55% in size
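Chicken DT40 Tdp1-/- cells complemented with human TDP1, 400 cells/well, exposed to compounds plus 20 nM camptothecin for at least 48 h at 37 C; viability read as ATP content by CellTiter-Glo luminescence.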
ClpP mod: qHTS Assay for Activators of ClpP | 340,000 tested, 1.9% active | purified B. subtilis ClpP, FRET peptide cleavage, 20 min | Potency, µM (titrated, usually from 57.5 µM), for inactives: top-dose activity change, negative = active | ATP-dependent Clp protease proteolytic subunit (Bacillus subtilis (strain 168)), P80244; active = well fitted falling curve with a large enough effect; inconclusive = small, poorly fitted or top-dose-only effect; inactive = no such curve, though single readings can be large or run the other way; also: the source files actives as falling curves though it sought activators and does not explain the sign; nearly all actives have a fitted effect of over 65% in size
Target sequence (P80244 whole entry, looked up): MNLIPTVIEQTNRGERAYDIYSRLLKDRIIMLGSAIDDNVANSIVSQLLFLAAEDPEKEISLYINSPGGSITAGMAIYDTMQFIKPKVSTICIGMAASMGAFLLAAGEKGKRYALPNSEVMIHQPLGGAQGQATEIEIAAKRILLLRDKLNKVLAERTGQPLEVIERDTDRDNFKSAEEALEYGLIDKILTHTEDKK
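Purified B. subtilis ClpP, 10 microg/mL final in Tris/HCl pH8 with KCl, BSA, glycerol and Tween-20, cleaved an Abz/nitrotyrosine-quenched decapeptide. Fluorescence (ex 320, em 430) was read at 0 and 20 min at room temperature. Delta was normalized to 5.8 microM ADEP and DMSO/no-enzyme controls.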
DT40 TDP1 no CPT: qHTS for Inhibitors of human tyrosyl-DNA phosphodiesterase 1 (TDP1): qHTS in cells in absence of CPT | DT40 Tdp1-/- hTDP1 cells, no CPT, ATP luminescence, 48 h | Potency, µM (series often up to 46.2 µM), without a hit: top-dose activity change, negative = growth inhibition, hits mostly inhibitors | 420,000 tested, 15% active; also: % is scaled to controls: 0 for no effect and ±100 for the full control effect; nearly all actives have a fitted effect of over 55% in size
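Luminescent ATP content (CellTiter-Glo) served as the growth readout. Knockout chicken DT40 cells expressing human TDP1 were exposed to compounds without camptothecin for a minimum 48 hr at 37 °C.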
* hit, by the source's call; ? = inconclusive; . = no result given; [ ] = dose if it differs, or a comment. Shown are actives, neighbours in structure and some others; about 17% of the full set was active somewhere. Unless noted, calls follow the shape of the dose curve; as a rule, active = well fitted curve in the direction sought with a large enough effect; inconclusive = small, poorly fitted or top-dose-only effect, or another doubt; inactive = no such curve, though single readings can be large; an effect the other way counts as inactive or inconclusive. Potency is read from the fitted curve at half-maximal effect.

SMILES | TDP1 inh | DT40 TDP1 CPT | ClpP mod | DT40 TDP1 no CPT
O=C(Cn1ccn(-c2ccc(F)cc2)c(=O)c1=O)Nc1ccc(F)cc1 | -1.3% | 9.1% | -15.0% | -5.4%
O=C(O)c1ccc(N(c2ccccc2)c2ccccc2)cc1 | 2.2% | 0.7% | 15.8µM* | 1.4%
O=C1C2C3c4ccccc4C(c4ccccc43)C2c2nc3ccccc3n21 (stereo not given) | 2.4% | 4.11µM* | -1.5% | 4.11µM*
CC1CCCN(Cc2c(O)ccc3c(=O)c(-c4ccc(Cl)cc4)c(C(F)(F)F)oc23)C1 (stereo not given) | . | 3.6% | -2.0% | -3.1%
Cc1noc(C)c1C(=O)Nc1nc(-c2ccc([N+](=O)[O-])cc2)cs1 | 4.3% | ? | -8.6% | ?
CCS(=O)(=O)c1ncc(Cl)c(C(=O)Nc2ccc(S(=O)(=O)N(C)c3ccccc3)cc2)n1 | 6.0% | 0.731µM* | 4.3% | 0.651µM*
COc1ccccc1CC(=O)NC1CC(C)(C)NC(C)(C)C1 | -3.9% | 11.3% | 28.2µM* | 6.3%
CN1C(=O)N(C)C(c2cccc([N+](=O)[O-])c2)C2=C1CCCC2=O (stereo not given) | 3.2% | -0.1% | . | -16.4%
CCc1nc2c(OCc3ccc(F)cc3)cccn2c1N(C)C(=O)c1ccco1 | . | -18.1% | 0.1% | ?
CCCCCCc1cc2cc(-c3nnc(-c4cccc(Cl)c4)o3)c(=O)oc2cc1O | 1.3%[12.3 µM] | 11.2% | -5.6% | 1.3%
NS(=O)(=O)c1ccc(CNC(=O)Cc2c(F)cccc2Cl)cc1 | 7.2% | 6.7% | . | -6.7%
CS(=O)(=O)Nc1cccc2[nH]ncc12 | 2.7% | 14.6% | . | -21.4%
Cc1ccccc1Nc1nc(Nc2ccccc2C)nc(SC2=NCCS2)n1 | 11.6% | 23.1µM* | -1.7% | 20.6µM*
O=C(O)CCCC(=O)Nc1ccn(-c2ccccc2)n1 | -1.0% | 18.4µM* | -2.6% | ?
O=C(Nc1ccccn1)c1ccc2ccccc2c1O | . | 3.1% | -1.6% | 14.6µM*
COc1cc(N)c2ncccc2c1Br | . | -2.3% | . | -3.9%
COC(=O)c1cc2oc3ccccc3c2n1Cc1c(C)cc(C)cc1C | 2.0% | -3.3% | ? | -2.4%
CCCCCCCCCCCCCCCCCCN(CCCCCCCCCCCCCCCCCC)c1ccc(/C=C/c2ccnc3ccccc23)cc1 | . | -8.8% | 1.8% | -3.7%
COc1ccc(C(C(=O)NC2CCCC2)N(C(=O)c2ccoc2C)c2ccc(C)cc2)cc1 (stereo not given) | 5.6% | 18.4µM* | -1.3% | 16.4µM*
O=C(Nc1ccc(Oc2ccccc2)nc1)C1CCN(Cc2ccccc2)CC1 | 3.1% | ? | -0.8% | -28.3%
CCc1cc(CNC(=O)CCc2nnc(Cc3cccc(C)c3)o2)on1 | -1.2% | -20.9% | . | 3.1%
Cc1ccc(NS(=O)(=O)c2ccc(C(=O)N3CCN(c4ccccn4)CC3)cc2)cc1 | 4.5% | 13µM* | -2.7% | 11.6µM*
Cc1nc2nc(C)c(CCC(=O)NCCc3ccccc3)c(C)n2n1 | 5.8% | 0.5% | -1.5% | 1.6%
Cn1c2c(c(=O)n(C)c1=O)C(C(F)(F)F)(C(F)(F)F)N=C(CCC1CCCCC1)N2 | 5.3% | 2.59µM* | -4.4% | 3.66µM*
Cc1ccc(C(=O)c2cn(Cc3c(F)cccc3Cl)c3nc(C)ccc3c2=O)cc1 | 0.0% | -8.1% | -2.9% | ?
SMILES | TDP1 inh | DT40 TDP1 CPT | ClpP mod | DT40 TDP1 no CPT
Cc1ccc(OCC(=O)c2cc(C)n(C3CC3)c2C)c([N+](=O)[O-])n1 | -7.9% | ? | 2.3% | 23.1µM*
CC(C)(C)S(=O)N1Cc2cc(=O)n(Cc3ccccc3)c(CCO)c2[C@H]1CCO (stereo not given in full) | . | ? | -19.8% | ?
N#Cc1ccc(Oc2c(Cl)cncc2Cl)cc1 | . | ? | 1.1% | -12.1%
Cc1ccc(S(=O)(=O)n2c(N)nc3cc(C)c(C)cc32)cc1 | . | ? | 1.4% | ?
COc1cc2c(=O)c(C(=O)c3ccc(C)c(C)c3)cn(Cc3ccc(F)cc3)c2cc1OC | 0.0% | 10.3µM* | 0.3% | 18.4µM*
Cc1ccc(CNC(=O)CN2C(=O)CSc3ccc(S(=O)(=O)N(C)C)cc32)cc1 | 0.0% | ? | 1.3% | -6.7%
Cn1c(N2CCN(S(=O)(=O)c3ccc(Cl)cc3)CC2)nc2ccccc21 | 3.6% | ? | -0.3% | ?
O=C(c1cccs1)N1CCc2c([nH]c3ccccc23)C1c1ccccn1 (stereo not given) | . | -17.0% | -3.4% | 7.9%
CCCSc1nc(C)c2cc(C)cc(C)c2n1 | 0.5% | -17.3% | -15.7% | -14.5%
CS(=O)(=O)Nc1ccccc1C(=O)Nc1cccc(Cl)c1 | 8.4% | ? | -29.4% | 23.1µM*
Cc1ccc(Cn2c(C(=O)O)c(CNCc3cccs3)c3ccc(C)cc32)cc1 | 5.1% | 14.6µM* | ? | ?
O=C(c1cc(-c2ccc3c(c2)OCO3)on1)N1CCN(c2ccccc2)CC1 | 1.9% | 1.4% | -4.4% | -11.6%
Cc1cccc2cc(CN(Cc3cccs3)Cc3nnnn3Cc3ccccc3)c(=O)[nH]c12 | 3.1% | ? | ? | 23.1µM*
O=C(Nc1nnc(C2CC2)s1)C1Cc2ccccc2CN1S(=O)(=O)c1cccs1 (stereo not given) | 0.0% | 20.6µM* | -1.5% | 16.4µM*
O=C(CSc1ccccc1C(=O)NCc1ccccc1)NC1CCCCCCC1 | 2.6% | ? | -6.4% | ?
COc1ccccc1N1CCN(C(=O)c2cc(-c3cccc(Cl)c3)on2)CC1 | 0.9% | ? | -0.7% | 12.6µM*
COc1ccc(Cn2c(N)c(C#N)c3nc4ccccc4nc32)cc1 | -6.3% | ? | ? | ?
CCc1nc(SCC(=O)c2ccccc2)c2ccccc2n1 | 8.3% | ? | . | 13µM*
CCN(CC)S(=O)(=O)c1cccc(NC(=O)C2SC(=Nc3ccc(C)cc3C)C(C(=O)NCC3CCCO3)=C2N)c1 (stereo not given) | 4.9% | ? | 0.0% | 23.1µM*
